Hits are enriched below; roughly 5.2% of the tested compounds scored in any of these assays.
Tau fluor cs – counter-screen for tau fibril formation inhibitors; Potency, µM (doses to about 57.7 µM), for inactives: at the highest dose activity change, negative = decrease; tau K18 P301L Alexa594 fluorescence, heparin fibrillization; 280,000 compounds, 0.93% hits; also: potency is read from the fitted curve at half-maximal effect; nearly all actives have a fitted effect of over 55% in size
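Human K18 P301L tau (15 uM unlabeled plus 0.24 uM Alexa 594-labeled, final) in 100 mM sodium acetate pH 7 was mixed with compound and 20 uM heparin and incubated 6 hr at 37 C.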
FBPA coupling cs – inhibits coupling enzyme system, counter-screen for aldolase hits | AID 2472 | coupling enzyme system counterscreen, AmpLite Red fluorescence | activity change, negative = inhibition, % at 58.2 µM, hits read low | 290,000 compounds, 0.67% hits; in the data active = activity change below about -30%
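Activity here indicates interference with the coupling reaction, not aldolase inhibition. Compounds at 57.5 uM final met coupling enzymes for 10 min at RT; substrate and AmpLite Red detection followed, with a 525/598 nm fluorescence read after 20 min.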
Tau fibril ThT – tau fibrillization inhibition (ThT binding); P10636; recombinant tau K18 P301L (four-repeat tau fragment), heparin-induced fibrillization, ThT fluorescence; Potency, µM (doses to about 57.4 µM), without a hit: at the highest dose activity, negative = inhibition, most hits filed as inhibitors; 270,000 compounds, 2.1% hits; AID 1460; also: potency is read from the fitted curve at half-maximal effect; nearly all actives have a fitted effect of over 55% in size
Target sequence (P10636 561-689 P618L limits assumed): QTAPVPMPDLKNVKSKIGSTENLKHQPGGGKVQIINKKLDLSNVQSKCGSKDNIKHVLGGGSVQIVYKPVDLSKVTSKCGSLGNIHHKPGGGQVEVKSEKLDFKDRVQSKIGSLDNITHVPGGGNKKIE
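Aggregation was driven by heparin (20 uM final) acting on recombinant tau […] bearing P301L in 100 mM sodium acetate pH 7; fibrils were detected with Thioflavin T.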
Sfp PPTase inh – Sfp phosphopantetheinyl transferase inhibition | Biochemical Sfp PPTase activity, qHTS | Potency, µM, inactives show largest response in the series, negative = inhibition, hits mostly inhibitors | 310,000 compounds, 3.5% hits | AID 1490;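 also: the enzyme is Sfp with the accession as filed and its product quenches rhodamine fluorescence; potency is read from the fitted curve at half-maximal effect; 0% = enzyme reaction without inhibitor and -100% = no enzyme wells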
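Compounds were incubated with enzyme (final 15 nM) for 15 min at room temperature before substrate addition started the reaction. Fluorescence at 525 nm excitation, 598 nm emission was recorded immediately and after 30 minutes.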
Tau FP inhib – tau fibrillization inhibition (FP) | P10636 | K18 P301L tau heparin fibrillization, Alexa594 FP, 6 h | Potency, µM (doses to about 57.7 µM), for the others: at the highest dose activity, negative = inhibition, hits mostly inhibitors | 280,000 compounds, 0.39% hits; also: potency is read from the fitted curve at half-maximal effect; nearly all actives have a fitted effect of over 55% in size
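Human K18 P301L fragment (15 uM unlabeled plus 0.24 uM Alexa 594-labeled) in 100 mM sodium acetate pH 7 with compound, aggregation induced by 20 uM heparin for 6 hr at 37 C. ThT (30 uM) added for 1 hr, then Alexa 594 FP read.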
Active calls of the source: *; ? = inconclusive; . = no result shown; [ ] = another dose, or the depositor's remark. Unless noted, calls follow the shape of the dose curve; as a rule, active = well fitted curve in the direction sought with a large enough effect; inconclusive = small, poorly fitted or top-dose-only effect, or another doubt; inactive = no such curve, though single readings can be large; an effect the other way counts as inactive or inconclusive. Unless noted, % is scaled to controls: 0 for no effect and ±100 for the full control effect.

SMILES | Tau fluor cs | FBPA coupling cs | Tau fibril ThT | Sfp PPTase inh | Tau FP inhib
CC(C)c1ccc(/C=N/Nc2ccc(C(=O)O)cc2)cc1 | -13% | 6 | ? | 1% | 8%
CC(C)N1CCc2c(sc(NC(=O)c3cc4cc([N+](=O)[O-])ccc4s3)c2C(N)=O)C1 | ? | -6 | 4µM* | ? | -2%
CCc1c(C)sc(NC(=O)CC#N)c1C#N | -15% | -11 | ? | 32µM* | -7%
CCOC(=O)N1CCc2c(sc3c2C(=O)NC(c2cc(OC)c(O)c(OC)c2)N3)C1 (stereo not drawn) | -16% | . | 11µM* | . | 1%
CCNC(=S)N/N=C/c1ccccc1[N+](=O)[O-] | 0% | 0 | 4% | 0% | 5%
S=c1nc(-c2cc(Cl)cc(Cl)c2)[nH][nH]1 | -4% | 6 | -8% | 40µM* | -2%
CCC(=O)Nc1nc(C)c(-c2csc(Nc3cccc(C(=O)O)c3)n2)s1 | -21% | -8 | 4µM* | 20µM* | 6%
CS(=O)(=O)c1ncc(Cl)c(C(=O)Nc2ccc(OC(F)F)cc2)n1 | . | 5 | . | ? | .
C(=N\Nc1nc2ccccc2s1)/c1ccccn1 | -28% | -3 | ? | 4% | 5%
Cc1ccc(-c2nc(NC(=O)CSc3nnc4scc(-c5ccccc5)n34)ns2)cc1 | -10% | 7 | -13% | 35µM* | -8%
Cc1ccc(/C(O)=C/c2nc3ccccc3oc2=O)cc1 | -9% | 4 | -17% | ? | -6%
COc1ccccc1S(=O)(=O)Cc1ccc(C(=O)NCc2ccc(Cl)cc2)o1 | -15% | . | -7% | . | -2%
O=C(NCCc1ccccc1)c1ccc(NCC2CCCO2)c([N+](=O)[O-])c1 (stereo not drawn) | -20% | 1 | 16µM* | -14% | 10%
Cc1cc2cc(C=O)c(Cl)nc2cc1C | -4% | 3 | -4% | 32µM* | 3%
COc1ccc(-c2noc(CSc3nnc(Cc4ccccc4)n3-c3ccc(F)cc3)n2)cc1 | -16% | . | -16% | . | 14%
N#CCCN1CCN(S(=O)(=O)c2ccc(S(=O)(=O)N3CCCCCC3)cc2)CC1 | 2% | 1 | -5% | 19% | ?
CC/C(=C/c1sc2ccccc2[n+]1CC)SC | -7% | 1 | -15% | -3% | 3%
COc1ccc(OC)c(CNS(=O)(=O)c2ccc3[nH]c4c(c3c2)CCCCC4)c1 | ? | . | -13% | . | 10%
COc1ccc(C(=O)NCc2nc(-c3cccc(C)c3)no2)cc1OC | ? | . | -10% | . | -10%
CSc1ccc(/C=N/NC(=O)CNc2ccc3ccccc3c2)cc1 | 14µM*[quencher] | -1 | 5µM* | -3% | -3%
COc1cc(/C=N/NC(=S)NCCN2CCOCC2)ccc1O | -3% | 2 | -3% | 50µM* | 6%
CN(C)S(=O)(=O)c1ccc(Cl)c(NC(=O)COC(=O)c2ccc3c(c2)NC(=O)CS3)c1 | -30% | 1 | -20% | 25µM* | -15%
COc1ccc(CNC(=O)Cn2nc(N3CCN(c4ccccc4)CC3)ccc2=O)c(OC)c1 | -14% | . | ? | . | 5%
CCCCCOCC1CC(C/C(C)=N/NC(N)=S)C(=O)O1 (stereo not drawn) | 6% | -2 | -2% | 45µM* | 2%
CCOc1ccc(NS(=O)(=O)c2ccc3[nH]c4c(c3c2)CCCC4)cc1 | 13µM*[quencher] | . | -1% | . | -1%
SMILES | Tau fluor cs | FBPA coupling cs | Tau fibril ThT | Sfp PPTase inh | Tau FP inhib
Cc1ccn2c(Nc3ccc4c(c3)OCCO4)c(-c3ccc(C)o3)nc2c1 | ? | . | ? | . | 10%
CCOc1ccc(CC(=O)Nc2c(C(=O)Nc3ccc(OC)cc3OC)oc3ccccc23)cc1 | -24% | . | 9% | . | -6%
O=C1CCCCC2CCCCN12 (stereo not drawn) | -8%[126 µM] | -6 | -9%[126 µM] | -1% | 0%[126 µM]
O=C(NNc1nc(-c2ccccc2)cs1)c1ccco1 | ? | 2 | 11µM* | -24% | ?
CCCn1c(-c2ccc(F)cc2)nc2c(N3CCCN(Cc4ccccc4)CC3)nc(C)nc21 | -21% | -2 | ? | 22µM* | -5%
CC(NCc1ccc(F)cc1)C(=O)NC1CCCCC1 (stereo not drawn) | -21% | -2 | 32µM* | 1% | -20%
c1ccc(CN2CCN(CCOCCOc3cccc4ccccc34)CC2)cc1 | -1% | 4 | -10% | 50µM* | 11%
S=c1[nH]c2ccccc2n1Cc1ccccc1 | . | 0 | . | 14µM* | .
COc1ccc(NC(C)=O)cc1NC(=O)C1(c2cccs2)CCOCC1 | 0% | . | -3% | . | 4%
C[C@@](N)(C(=O)O)[C@@H]1C[C@@H]1C(=O)O | -7% | . | 3% | -20% | 1%
COc1ccc(Nc2ncc(C(=O)O)c3ccccc23)cc1 | -14% | -7 | -17% | 12% | 3%
Cn1ccnc1SCC(=O)c1cccc(Br)c1 | -12% | 1 | ? | -3% | -4%
Cc1ccc(C)c(S(=O)(=O)c2nnn3c2nc(Nc2ccc(F)c(Cl)c2)c2sccc23)c1 | ? | . | ? | . | 14µM*
COc1ccc(C(=O)n2nc(-c3ccco3)nc2NCc2cccs2)cc1OC | ? | . | ? | . | -17%
Cc1ccc(C2=NN(CC(=O)NCCc3ccccc3)C(=O)CC2)cc1 | -13% | . | -5% | . | -7%
COc1cccc(-n2nnc3c(=O)n(Cc4ccc(Br)cc4)cnc32)c1 | -18% | 1 | 4% | 35µM* | ?
O=C(O)CCCNC(=O)OCc1ccccc1 | -11% | -2 | -10% | 15% | -11%
Cc1cc(C)n(C)c(=O)c1C#N | 7% | 0 | 2% | 10% | 4%
COc1ccc(Nc2ncc(C(=O)Nc3cccc(OC)c3)c3ccccc23)cc1 | 14µM*[quencher] | . | ? | . | 7%
O=C(CN1C(=O)/C(=C/c2cccc(Br)c2)SC1=S)Nc1cccnc1 | 8.9µM*[quencher] | 0 | ? | -5% | ?
C=C(C)CSC1=C(C#N)C(c2ccccc2Cl)CC(=O)N1 (stereo not drawn) | -13% | 3 | -11% | 45µM* | -11%
Fc1ccc2nc(Nc3nc4cc5c(cc4s3)OCCO5)sc2c1 | 14µM*[quencher] | -2 | 10µM* | -11% | -6%
COc1ccc(S(=O)(=O)N2CCOCC2)cc1NC(=O)CSc1n[nH]c(C(C)C)n1 | 1% | 0 | 0% | 25µM* | 4%
CSc1nc(N(CCO)CCO)c2sc3nc(-c4ccco4)c4c(c3c2n1)CCC4 | ? | 4 | 25µM* | 18µM* | ?
O=C(c1ccccc1)c1cc(Cl)ccc1N1C(=O)C=CC1=O | -1% | -1 | 11% | 3.2µM* | -9%
O=C(NCSc1ccnc(SCNC(=O)c2ccccc2)n1)c1ccccc1 | -5% | -2 | -10% | -19% | -7%
